± gives the standard deviation of the averaged measurements.
Experiments:
Assay in all cases: cell viability (% of vehicle); higher = less cytotoxic
Details in all cases: 10 µM; 72 h
[1] = test system: HCI01 (cells of a triple-negative basal-like breast cancer xenograft)
[2] = test system: HCI03 (cells of an ER-positive luminal breast cancer xenograft)
[3] = test system: HCI09 (cells of a triple-negative luminal androgen receptor type breast cancer xenograft)
[4] = test system: HCI11 (cells of an ER-positive luminal breast cancer xenograft)
[5] = test system: HCI13 (cells of an ER-positive luminal breast cancer xenograft)
[6] = test system: HCI16 (cells of a triple-negative basal-like breast cancer xenograft)
[7] = test system: UCD52 (cells of a triple-negative basal-like breast cancer xenograft)
[8] = test system: WHIM2 (cells of a triple-negative basal-like breast cancer xenograft)
[9] = test system: WHIM30 (cells of a triple-negative basal-like breast cancer xenograft)
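Further: PDX cells carrying CMV promoter-driven luciferase, viability read as total photon flux per second by IVIS imaging following D-luciferin, vehicle control 0.1% DMSO.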

| SMILES | cell viability [1] | cell viability [2] | cell viability [3] | cell viability [4] | cell viability [5] | cell viability [6] | cell viability [7] | cell viability [8] | cell viability [9] |
| --- | --- | --- | --- | --- | --- | --- | --- | --- | --- |
| COC(=O)C1=COC(O)C2C(CO)=CCC12 (stereo unspecified) [Genipin] | 168 ± 20 | 138 | 95.3 ± 6 | 98.6 | 119 ± 2.7 | 198 | 110 ± 5.3 | 124 ± 11 | 155 ± 9.6 |
| CS(=O)(=O)c1ccc(C2=C(c3ccccc3)C(=O)OC2)cc1 [Rofecoxib] | 127 ± 8.3 | 119 | 84.3 ± 18 | 99.7 | 141 ± 20 | 96.7 | 78.7 ± 10 | 99 ± 6.9 | 84.6 ± 5.8 |
| COc1ccc(C2Sc3ccccc3N(CCN(C)C)C(=O)C2OC(C)=O)cc1.Cl (stereo unspecified) [Diltiazem HCl] | 81.5 ± 45 | 123 | 85.4 ± 4 | 88.9 | 95.5 ± 7.5 | 108 | 72.3 ± 5.6 | 93 ± 22 | 131 ± 15 |
| Cc1cn(C2CC(N=[N+]=[N-])C(CO)O2)c(=O)[nH]c1=O (stereo unspecified) [Zidovudine] | 104 ± 3.4 | 160 | 116 ± 1.2 | 101 | 124 ± 7.2 | 143 | 123 ± 16 | 98.22 ± 0.63 | 144 ± 7.7 |
| CN=C(NC#N)NCCSCc1nc[nH]c1C [Cimetidine] | 136 ± 22 | 124 | 93.85 ± 0.84 | 101 | 102 ± 16 | 115 | 88.1 ± 5.3 | 87.8 ± 19 | 120 ± 4.4 |
| CCCCC(=O)N(Cc1ccc(-c2ccccc2-c2nnn[nH]2)cc1)[C@H](C(=O)O)C(C)C.CCOC(=O)[C@H](C)C[C@@H](Cc1ccc(-c2ccccc2)cc1)NC(=O)CCC(=O)O | 98.1 ± 17 | 141 | 95.6 ± 18 | 92.9 | 87.9 ± 5.7 | 112 | 95.1 ± 8.6 | 93.4 ± 8.2 | 131 ± 11 |
| NCC1OC(OC2C(CO)OC(OC3C(O)C(N)CC(N)C3OC3OC(CN)C(O)C(O)C3N)C2O)C(N)C(O)C1O.O=S(=O)(O)O (stereo unspecified) [Neomycin sulfate] | 90.1 ± 22 | 135 | 91.8 ± 9.7 | 95.9 | 79.9 ± 2.5 | 111 | 92.9 ± 8.6 | 102 ± 7.7 | 95.9 ± 4.7 |
| CC(=O)Oc1ccccc1C(=O)O [Aspirin (Acetylsalicylic acid)] | 174 ± 16 | 107 | 98.5 ± 3.8 | 136 | 148 ± 30 | 151 | 142 ± 13 | 101 ± 16 | 160 ± 23 |
| O=C(O)[C@H](O)[C@@H](O)C(=O)O.c1cnc2cc3c(cc2n1)C1CNC[C@@H]3C1 [Varenicline Tartrate] | 169.5 ± 0.68 | 128 | 131 ± 5.6 | 138 | 128.8 ± 0.16 | 153 | 99.9 ± 8.8 | 106 ± 5.1 | 158 ± 25 |
| CCC1OC(=O)C(C)C(OC2CC(C)(OC)C(O)C(C)O2)C(C)C(OC2OC(C)CC(N(C)C)C2O)C(C)(O)CC(C)C(=NOCOCCOC)C(C)C(O)C1(C)O (stereo unspecified) [Roxithromycin] | 138 ± 34 | 147 | 113 ± 25 | 101 | 133 ± 12 | 154 | 103 ± 2.8 | 103 ± 17 | 188 ± 29 |
| O=C(O)COCCN1CCN(C(c2ccccc2)c2ccc(Cl)cc2)CC1 (stereo unspecified) [Cetirizine] | 108 ± 5.1 | 95.2 | 97.2 ± 2.1 | 93.5 | 108 ± 2.5 | 74.6 | 92.6 ± 3.8 | 94.8 ± 4.7 | 128 ± 9.9 |
| CNCC(O)C(O)C(O)C(O)CO.Cc1c(Nc2ncccc2C(=O)O)cccc1C(F)(F)F [Flunixin Meglumin] | 135 ± 49 | 120 | 141 ± 44 | 103 | 133 ± 14 | 105 | 77.6 ± 16 | 130 ± 17 | 107 ± 2.9 |
| NS(=O)(=O)Cc1noc2ccccc12 [Zonisamide] | 96.13 ± 0.4 | 136 | 90 ± 5 | 108 | 117 ± 18 | 99.1 | 130 ± 16 | 92.9 ± 7.1 | 129 ± 3.9 |
| CNC(=O)[C@H](Cc1ccccc1)NC(=O)[C@H](CC(C)C)[C@H](CSc1cccs1)C(=O)NO [Batimastat (BB-94)] | 94.3 ± 12 | 88.2 | 78.2 ± 20 | 95.3 | 127 ± 3.9 | 67 | 127 ± 16 | 72 ± 22 | 175 ± 0.83 |
| O=c1cc[nH]c(=S)[nH]1 [2-Thiouracil] | 107 ± 6.1 | 139 | 94.4 ± 19 | 103 | 82.4 ± 8.2 | 112 | 91.8 ± 2.9 | 117 ± 34 | 178 ± 5.9 |
| COc1cc2c(cc1Cc1cccc(Cl)c1F)c(=O)c(C(=O)O)cn2C(CO)C(C)C (stereo unspecified) [Elvitegravir (GS-9137)] | 114 ± 56 | 86.7 | 41.2 ± 36 | 109 | 47.4 ± 7.1 | 124 | 77.8 ± 6.1 | 73.8 ± 7.4 | 159 ± 21 |
| CCCCN1CCCCC1C(=O)Nc1c(C)cccc1C.Cl (stereo unspecified) [Levobupivacaine HCl] | 109 ± 22 | 101 | 117 ± 29 | 106 | 121 ± 14 | 141 | 107 ± 4.1 | 96.2 ± 3 | 163 ± 5.2 |

| SMILES | cell viability [1] | cell viability [2] | cell viability [3] | cell viability [4] | cell viability [5] | cell viability [6] | cell viability [7] | cell viability [8] | cell viability [9] |
| --- | --- | --- | --- | --- | --- | --- | --- | --- | --- |
| CN1CCC(=C2c3ccccc3C=Cc3ccccc32)CC1.Cl [Cyproheptadine hydrochloride] | 91 ± 16 | 115 | 83.3 ± 9 | 95.8 | 89.6 ± 1.1 | 90.1 | 79.8 ± 13 | 81.1 ± 14 | 116 ± 10 |
| CC(C)CN(CC(O)C(Cc1ccccc1)NC(=O)OC1CCOC1)S(=O)(=O)c1ccc(N)cc1 (stereo unspecified) [Amprenavir (agenerase)] | 96.3 ± 11 | 99.1 | 85.6 ± 4.6 | 104 | 103 ± 7.5 | 115 | 56.8 ± 3.1 | 78.8 ± 8.7 | 112 ± 25 |
| Nc1ccc(S(=O)(=O)Nc2nccs2)cc1 [Sulfathiazole] | 102 ± 30 | 140 | 93.4 ± 7.8 | 84.5 | 197 ± 28 | 116 | 96.5 ± 11 | 98.2 ± 6.3 | 110 ± 8.6 |
| CC(OC1OCCN(Cc2nc(=O)n(P(=O)(O)O)[nH]2)C1c1ccc(F)cc1)c1cc(C(F)(F)F)cc(C(F)(F)F)c1.CNCC(O)C(O)C(O)C(O)CO.CNCC(O)C(O)C(O)C(O)CO (stereo unspecified) [Fosaprepitant dimeglumine salt] | 67.4 ± 51 | 103 | 52.4 ± 27 | 85.1 | 76.2 ± 6.3 | 91.7 | 57.2 ± 7.3 | 79.7 ± 44 | 109 ± 2.4 |
| NC(=O)C(CCC(F)(F)F)N(Cc1ccc(-c2ncon2)cc1F)S(=O)(=O)c1ccc(Cl)cc1 (stereo unspecified) | 96 ± 23 | 142 | 67.5 ± 2.2 | 75.5 | 102 ± 16 | 96.7 | 81.58 ± 0.81 | 107.6 ± 0.73 | 124 ± 13 |
| O=C(O)c1cccnc1Nc1cccc(C(F)(F)F)c1 [Niflumic acid] | 135 ± 48 | 149 | 58.9 ± 21 | 68.8 | 125 ± 2.6 | 130 | 75.3 ± 5.3 | 105 ± 14 | 122 ± 2 |
| C#CCNC1CCc2ccccc21.CS(=O)(=O)O (stereo unspecified) [Rasagiline Mesylate] | 157 ± 6 | 117 | 117 ± 8.5 | 127 | 126 ± 4.8 | 141 | 107 ± 8.4 | 114 ± 6.4 | 139 ± 16 |
| NNC(=O)c1ccncc1 [Isoniazid] | 97.4 ± 7.2 | 109 | 92.6 ± 10 | 87.2 | 119 ± 13 | 127 | 72.6 ± 13 | 95.6 ± 4 | 114 ± 3.3 |
| CNS(=O)(=O)CCc1ccc2[nH]cc(C3CCN(C)CC3)c2c1.Cl [Naratriptan] | 102 ± 13 | 127 | 96.7 ± 4.1 | 72.5 | 86.22 ± 0.42 | 105 | 103 ± 1.1 | 91.5 ± 8 | 109 ± 7.3 |
| Nc1ccn(C2OC(CO)C(O)C2(F)F)c(=O)n1 (stereo unspecified) [Gemcitabine] | 70.3 ± 11 | 95.9 | 75.1 ± 9.5 | 112 | 118 ± 5.3 | 64.7 | 100.6 ± 0.62 | 78.9 ± 22 | 119 ± 12 |
| Cn1c([N+](=O)[O-])cnc1COC(N)=O [Ronidazole] | 95.3 ± 20 | 134 | 94.5 ± 2.1 | 88.1 | 102 ± 13 | 108 | 91.2 ± 2.2 | 90.4 ± 19 | 102 ± 2.5 |
| N=C(N)c1ccc(OCCCCCOc2ccc(C(=N)N)cc2)cc1.O=S(=O)(O)CCO.O=S(=O)(O)CCO [Pentamidine isethionate] | 98.1 ± 3.2 | 104 | 27.495 ± 0.0084 | 74.7 | 180 ± 61 | 87.7 | 91.2 ± 2.3 | 85.2 ± 19 | 113 ± 7.6 |
| CCC(C)C(=O)OC1CC(O)C=C2C=CC(C)C(CCC(O)CC(O)CC(=O)[O-])C21.[Na+] (stereo unspecified) [Pravastatin sodium] | 142 ± 13 | 184 | 126 ± 28 | 113 | 142.3 ± 0.11 | 152 | 100 ± 3.8 | 105 ± 20 | 156 ± 1.8 |
| CC(=O)Oc1cc(C(F)(F)F)ccc1C(=O)O [Triflusal] | 108 ± 22 | 129 | 97 ± 13 | 101 | 107 ± 1.9 | 98.4 | 76 ± 3.1 | 107 ± 17 | 85.4 ± 4.2 |
| CO/C(O)=N/[C@H](C(=O)N1CC2(CC2)C[C@H]1c1ncc(-c2ccc3c(c2)C(F)(F)c2cc(-c4ccc5nc([C@@H]6[C@H]7CC[C@H](C7)N6C(=O)[C@@H](/N=C(\O)OC)C(C)C)[nH]c5c4)ccc2-3)[nH]1)C(C)C [Ledipasvir] | 103 ± 1.7 | 94.4 | 55.6 ± 3.8 | 80.6 | 99 ± 8.5 | 72.3 | 73.6 ± 4.1 | 64.9 ± 9.5 | 104 ± 1.1 |
| COc1cc(CNC(=O)CCCCC=CC(C)C)ccc1O [Capsaicin] | 105 ± 8.6 | 120 | 75.8 ± 1.6 | 90.6 | 101 ± 17 | 82.4 | 78.3 ± 5.6 | 90.1 ± 21 | 108 ± 12 |
| CC1c2cccc(O)c2C(O)=C2C(=O)C3(O)C(O)=C(C(N)=O)C(=O)C(N(C)C)C3C(O)C21.Cl (stereo unspecified) [Doxycycline HCl] | 91.6 ± 4.1 | 106 | 90.6 ± 17 | 83.7 | 84 ± 14 | 104 | 89.9 ± 2.7 | 118 ± 14 | 98.7 ± 9.1 |

— the supplement of paper PMC6992640
